# RAD54 inh: inhibitors of human RAD54 branch migration; Q92698; RAD54 Holliday junction branch migration, FAM/BHQ fluorescence; inhibition, % at 10.4 µM; 360,000 compounds, 0.14% hits; AID 602329;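 active means mean normalized replicate activity at least 40 and at least half of replicates scoring 40 or more; inconclusive means only one of the two criteria met; inactive means mean below 40 and under half of replicates reaching 40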;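 further: 0% = median of neutral control wells and 100% = median of positive control wells; inhibitors cause a drop in the FAM fluorescence signal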
# Target sequence (Q92698 whole entry, looked up): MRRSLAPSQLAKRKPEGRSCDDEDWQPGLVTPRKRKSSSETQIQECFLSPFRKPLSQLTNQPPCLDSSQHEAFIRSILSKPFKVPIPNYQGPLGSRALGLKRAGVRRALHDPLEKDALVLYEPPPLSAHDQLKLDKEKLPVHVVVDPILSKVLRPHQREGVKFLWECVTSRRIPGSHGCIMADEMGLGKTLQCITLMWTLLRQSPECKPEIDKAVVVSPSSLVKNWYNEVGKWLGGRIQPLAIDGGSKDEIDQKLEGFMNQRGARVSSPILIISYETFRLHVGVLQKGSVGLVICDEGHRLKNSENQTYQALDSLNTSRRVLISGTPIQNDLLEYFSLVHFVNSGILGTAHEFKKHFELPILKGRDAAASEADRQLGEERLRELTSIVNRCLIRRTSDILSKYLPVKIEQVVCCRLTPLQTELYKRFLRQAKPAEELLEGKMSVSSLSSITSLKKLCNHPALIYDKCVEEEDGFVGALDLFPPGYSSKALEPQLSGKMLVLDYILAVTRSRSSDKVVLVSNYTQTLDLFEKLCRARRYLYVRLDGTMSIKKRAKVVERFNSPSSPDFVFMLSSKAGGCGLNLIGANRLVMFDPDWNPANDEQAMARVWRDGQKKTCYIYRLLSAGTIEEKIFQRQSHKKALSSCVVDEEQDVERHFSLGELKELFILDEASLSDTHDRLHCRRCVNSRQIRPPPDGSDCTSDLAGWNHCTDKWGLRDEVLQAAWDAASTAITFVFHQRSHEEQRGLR
# DNA FID counter: displaces DNA intercalator in HCV helicase counter-screen | DNA fluorescent intercalator displacement, fluorescence | inhibition, % at 7.9 µM | 290,000 compounds, 0.17% hits | AID 1845; in the data active means inhibition above about 37%;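 further: 0% = vehicle and 100% = reference compound; higher means more ethidium bromide displaced from hairpin DNA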
# RAD52 anneal inh: inhibitors of human RAD52 DNA annealing; inhibition, % at 18.7 µM; recombinant RAD52 DNA annealing, FRET fluorescence; 360,000 compounds, 0.46% hits; P43351;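 active means every replicate showing at least 50% inhibition; inconclusive means mean inhibition at least 50% but not in every replicate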
# PREPL inh: inhibitors of human prolyl oligopeptidase-like enzyme PREPL. Q4J6C6. recombinant PREPL, fluorescence polarization activity-based probe. inhibition, % at 5.96 µM. 320,000 compounds, 0.68% hits. AID 2751; in the data active means inhibition above about 43%;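 further: 0% = enzyme with DMSO and 100% = wells lacking enzyme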
# UBC13 inh: human UBC13 polyubiquitination inhibition; P61088; UBC13 polyubiquitin chain formation, TR-FRET; inhibition, % at 20 µM; 330,000 compounds, 0.47% hits; in the data active means inhibition above about 45%, passing the limit was not always enough; inconclusive means no clear call, values can overlap the other calls
# beta cell repl: inducers of beta-cell replication in MIN6 cells. MIN6 cells proliferation, ATPlite luminescence, 48 h; cells starved in 0.2% serum; 100% = growth in 10% serum. proliferation, % at 10 µM. 330,000 compounds, 0.29% hits. AID 2380;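 active means compounds whose signal lies at least 3.5 SD above the mean of all wells on their plate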;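 further: 0% = DMSO-treated cells in low-serum medium and 100% = 10% serum control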
# Casp3 counter: counter-screen for UBC13 inhibitors: human caspase-3 inhibition | shares compounds with UBC13 inh | AID 488856 | inhibition, % at 20 µM | 1,400 compounds, 4% hits | Recombinant caspase-3, Caspase-Glo 3/7 luminescence, 60 min;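 active means mean inhibition across replicates above about 26%, limit read from the data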;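 further: plate controls were DMSO with caspase-3 for no effect and DMSO wells lacking enzyme for full effect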
# UBC13 conf: confirmation of human UBC13 polyubiquitin inhibitors; UBC13 polyubiquitination, TR-FRET, biochemical; AID 488859; shares compounds with UBC13 inh; 1,400 compounds, 68% hits; inhibition, % at 10 µM; in the data active means inhibition above about 45%; inconclusive means no clear call, values can overlap the other calls
# * hit, by the source's call; i = inactive; ? = inconclusive; . = no result given. In the library only some 1.3% were active in any assay of this set; here they are far more common.
SMILES,RAD54 inh,DNA FID counter,RAD52 anneal inh,PREPL inh,UBC13 inh,beta cell repl,Casp3 counter,UBC13 conf
O=C(CSc1nc2ccsc2c(=O)n1Cc1ccccc1)NCC1CCCO1 (stereo not given),.,-19.8,-13.0,-2.7,55.3*,-2.4,-1.5,58.2*
CCOC(=O)c1c(CN(C)C)n(-c2ccccc2)c2cc(Br)c(OC)cc12,28.4,7.4,14.9,0.2,5.5,-6.5,.,.
O=C(C[C@H]1C=C[C@@H](NC(=O)C2CCC2)[C@@H](CO)O1)Nc1nccs1,0.9,.,-2.9,.,.,.,.,.
CN1CCN(c2ccc(S(=O)(=O)N3CCCCC3)cc2NC(=O)c2ccc3ccccc3c2)CC1,.,20.7,.,7.7,45.7*,-2.3,-5.6,52.0*
CC(C)N1CCc2c(sc(NC(=O)c3ccco3)c2C(N)=O)C1,30.5,9.1,-39.7,16.0,-5.8,0.9,.,.
Cc1cc(C(=O)NNC(=S)NC(=O)/C=C/c2ccccc2Cl)n[nH]1,-0.5,-10.3,-19.4,16.4,91.6*,-3.7,-5.9,88.8*
COc1cc2c3nnc(-c4ccc(F)cc4)c-3cn(Cc3ccccc3)c2cc1OC,-23.5,3.1,i,-7.6,82.4*,-6.1,-2.1,50.4*
Cc1cccc(N(C)S(=O)(=O)c2c[nH]c3ccc([N+](=O)[O-])cc23)c1,-1.5,24.4,-10.2,5.1,-0.5,-3.2,.,.
O=C(CN1C(=O)NC2(CCCC2)C1=O)NCCC1=CCCCC1,2.6,-0.7,.,1.0,97.1*,-1.9,-0.9,5.7
CCOc1ccc(N(C(=O)c2snc(C(N)=O)c2N)C(C(=O)NCC2CCCO2)c2ccc(C)o2)cc1 (stereo not given),-7.9,-32.7,-17.0,.,74.2*,1.2,-0.2,81.7*
Cc1ccc(C)c(OCCN2C(=O)NC3(CCc4ccccc4C3)C2=O)c1 (stereo not given),.,-37.8,.,-4.9,10.2,0.0,.,.
O=C(C[C@H]1CC[C@@H](NC(=O)C2CCC2)[C@@H](CO)O1)NC1CCCCC1,3.3,.,1.8,.,.,.,.,.
CCc1ccc(OCC(O)CN2CCC(CN3C(=O)c4cccc5cccc(c45)C3=O)CC2)cc1 (stereo not given),.,9.3,.,-19.7,61.1*,-2.8,4.4,64.6*
O=C(COC(=O)c1c[nH]c(=O)[nH]c1=O)Nc1cccc([N+](=O)[O-])c1,9.9,.,-9.7,-0.8,66.3*,3.4,-2.6,75.6*
Cc1cccc(OCC(O)Cn2c(=N)n(Cc3ccccc3)c3ccccc32)c1 (stereo not given),19.3,23.6,11.5,-14.3,36.2,-6.4,.,.
CCOC(=O)c1cc(-c2ccc(OC)cc2)nc2c1c(C)nn2CCC#N,-19.4,-18.9,.,15.3,52.7*,1.0,0.4,?
CO[C@@H]1CN(C)C(=O)c2ccc(NS(C)(=O)=O)cc2OC[C@@H](C)N(C)C[C@@H]1C,5.3,.,-9.5,.,.,.,.,.
C[C@@H]1CCCCO[C@H](CN(C)CC2CC2)[C@H](C)CN([C@H](C)CO)C(=O)c2cc(NC(=O)C3CCCCC3)ccc2O1,10.7,.,45.9,.,.,.,.,.
NCCCn1c(C(=O)c2cc(Cl)c(N)c(Cl)c2)c2ccccc2[n+]1[O-],13.2,.,22.0,14.4,97.0*,-0.6,1.0,99.9*
O=C(CCCCCN1C(=O)c2cccc3cccc(c23)C1=O)NCc1cccnc1,5.8,-13.5,-8.8,2.9,76.4*,-2.8,-2.6,58.3*
CCOC(=O)CSc1nc2ccccc2c(=O)n1NC(=O)c1ccccc1,-8.0,-11.6,.,-2.4,48.5*,-0.5,6.3,38.6
O=C(CCN1CCOCC1)Nc1ccc(F)cc1,9.2,-5.6,-2.3,-0.9,0.8,-0.8,.,.
Cc1ccc(S(=O)(=O)N(C)C[C@H]2Oc3ccc(N(C)C)cc3CC(=O)N([C@H](C)CO)C[C@@H]2C)cc1,-7.5,.,12.1,.,.,.,.,.
CCCNC(=O)c1ccccc1NC(=O)COc1cccc2c1OC(C)(C)C2,3.6,.,1.4,-9.9,2.3,4.9,.,.
CC(C(=O)NCCN1C(=O)S/C(=C\c2cccnc2)C1=O)N1C(=O)c2ccccc2C1=O (stereo not given),.,-5.2,-18.0,12.7,-3.5,-2.8,.,.
SMILES,RAD54 inh,DNA FID counter,RAD52 anneal inh,PREPL inh,UBC13 inh,beta cell repl,Casp3 counter,UBC13 conf
NC(=O)c1nsc(C(=O)N(c2ccccc2F)C(C(=O)NCc2ccc(F)cc2)c2ccc(O)cc2)c1N (stereo not given),-4.1,-12.2,-4.5,27.2,47.0*,-1.0,1.9,48.9*
CCc1ccc(O)c(CNCCNCc2cc(CC)ccc2O)c1,8.2,.,-52.2,3.6,64.0*,-8.4,1.0,32.4
Cc1oc(-c2ccc(Cl)cc2)nc1CN1CCC(C(=O)NCc2cccnc2)CC1,2.3,7.3,.,12.1,7.7,1.2,.,.
COc1ccc2cc3cc(C(=O)NCCN4CCN(Cc5ccccc5)CC4)oc3nc2c1,11.3,28.2,.,-27.8,11.3,-1.8,.,.
CCN1CCN(Cc2ccc(NC(=O)c3cc(NC(=O)C(=O)c4c[nH]c5ccccc45)cc(OC)c3)cc2C(F)(F)F)CC1,-7.5,.,-11.3,-57.2,55.4*,-8.9,-3.6,76.4*
COc1ccc(-c2cn(CC[C@H]3CC[C@H](NC(=O)Nc4ccc(F)cc4)[C@@H](CO)O3)nn2)cc1,.,.,-7.9,.,.,.,.,.
CC(C)NC(=O)NNC(=O)c1nn(-c2ccc(F)cc2)ccc1=O,.,-4.3,-20.5,-0.4,32.9,-0.7,.,.
O=C(C1=C[C@@H](c2coc3ccccc3c2=O)C[C@@H](OCc2ccc(CO)cc2)O1)N1CCN(Cc2ccc3c(c2)OCO3)CC1,-4.7,-8.3,-48.4,19.9,75.6*,-1.6,-1.2,56.9*
Fc1cccc(CCN2CCNC[C@@H]2Cc2ccccc2)c1,-8.5,.,-5.5,26.8,-10.9,-3.9,.,.
CCNC(=O)[C@@H]1[C@@H](CO)[C@@H]2Cn3c(ccc(C4=CCCC4)c3=O)[C@H]1N2Cc1ccncc1,-1.6,.,-35.8,.,.,.,.,.
COC(=O)C1=C(C)N(Cc2ccccc2)C(=NCCc2c[nH]c3ccccc23)N[C@H]1c1cccc(C(F)(F)F)c1,8.0,.,.,24.1,74.0*,-6.4,0.7,86.3*
Cn1c(=O)c2c(ncn2Cc2ccccc2)n(C)c1=O,1.9,-3.9,-6.9,3.8,49.8*,-5.3,-1.6,29.9
NC1=NC[C@H](Cc2ccc(O)cc2)N1CCc1cccc2ccccc12,48.4,.,4.6,2.1,61.2*,3.8,-1.5,50.1*
Cc1ccc(C(C(=O)NCC2CCCO2)N(C(=O)c2snc(C(N)=O)c2N)c2ccc3c(c2)OCCO3)cc1 (stereo not given),-3.1,-43.2,-10.8,13.1,56.0*,0.0,0.6,79.2*
O=C(C[C@@H]1C[C@H]2c3cc(NS(=O)(=O)c4ccc(F)cc4)ccc3O[C@H]2[C@@H](CO)O1)N1CCCCC1,7.2,.,-2.8,.,.,.,.,.
